Assay outcomes as filed in PubChem.
Shown are actives, neighbours in structure and some others; about 2.4% of the full set was active somewhere.
D2 PAM-1 = human D2 receptor positive allosteric modulation; DiscoveRx D2 beta-arrestin cells, luminescence, 90 min; 100% = 57 uM dopamine signal; potentiation, % (no concentration beside the values); 0.23% of 360,000 active; in the data active = potentiation above about 50%; inconclusive = mostly about 30% to 49%
Target sequence (P14416 whole entry, looked up): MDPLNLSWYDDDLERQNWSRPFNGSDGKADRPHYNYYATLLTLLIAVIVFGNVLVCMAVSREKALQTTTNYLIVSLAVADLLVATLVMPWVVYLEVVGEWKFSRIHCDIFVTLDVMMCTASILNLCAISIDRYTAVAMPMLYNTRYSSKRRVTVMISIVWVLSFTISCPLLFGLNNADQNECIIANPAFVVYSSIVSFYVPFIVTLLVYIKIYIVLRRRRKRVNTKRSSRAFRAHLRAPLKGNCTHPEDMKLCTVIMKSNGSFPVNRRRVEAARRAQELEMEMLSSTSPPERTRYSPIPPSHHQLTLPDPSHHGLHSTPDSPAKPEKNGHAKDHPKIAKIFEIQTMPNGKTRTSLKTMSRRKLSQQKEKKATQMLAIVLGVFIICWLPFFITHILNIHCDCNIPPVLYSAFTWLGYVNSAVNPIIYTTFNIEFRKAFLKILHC
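PathHunter D2 cells, attached overnight at 37 deg C, received compound in DMSO plus dopamine at EC20 (50 nM final) for 90 min at 37 deg C. Beta-arrestin recruitment was read as luminescence after 1 h with detection reagent at ambient temperature.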
D2 PAM-2 = D2 dopamine receptor (human) potentiation; P14416; HEK293 T-REx D2, calcium flux, EC20 dopamine potentiation; potentiation, % at 10 µM; 0.34% of 340,000 active;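 active = potentiation over 3 SD above the plate norm, cut at about 30% in these data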; also: 0% is about no effect
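Tetracycline-induced Hek293 Trex D2 cells, force-coupled to calcium, loaded with no-wash calcium dye. Compound added with 180 s kinetic read for agonism, then EC20 dopamine and a further 180 s read for potentiation.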
D2 antag = D2 dopamine receptor (human) antagonism; P14416; HEK293 TREx D2 cells, calcium flux, dopamine EC80; inhibition, % at 10 µM; 2% of 340,000 active; in the data active = inhibition above about 30%; inactive = below that, where a call was filed; also: 0% is about no effect
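Dopamine at EC80 is the agonist stimulus; test compounds precede it by 180 s. Calcium flux read kinetically in a force-coupled, inducible HEK293 T-REx D2 cell line.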
D2 ag-1 = human D2 receptor agonism in beta-arrestin assay; P14416; DiscoveRx PathHunter D2 beta-arrestin, luminescence, 90 min; 100% = 57 uM dopamine signal; activation, % (no concentration beside the values); 0.084% of 360,000 active; in the data active = activation above about 40%; inconclusive = between about 15% and that limit
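Agonist mode: compounds alone added to overnight-plated D2 PathHunter cells for 90 min at 37 C, with 57 uM final dopamine (EC100) defining full response. Beta-arrestin recruitment detected by chemiluminescent reagent, read after 1 h at ambient temperature.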
D2 ag-2 = D2 dopamine receptor (human) agonism | HEK293 T-REx D2 cells, calcium flux agonist mode | activation, % at 2 µM | 0.53% of 340,000 active | AID 485358;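 active = activation over 3 SD above normal in the single-dose calcium agonist read, cut at about 30% in these data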; also: 0% is about no effect
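Agonism is scored from calcium flux in a force-coupled, inducible HEK293 cell line expressing D2, read kinetically for 180 s after compound addition against dopamine controls.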
The depositor's hits bear a star; ? = inconclusive; / = no result given.

SMILES	D2 PAM-1	D2 PAM-2	D2 antag	D2 ag-1	D2 ag-2
Cc1ncoc1C(=O)N1CCCC(C(=O)c2ccc(-c3ccccc3)cc2)C1 (stereo not given)	-6.7	-5.6	51.7*	-0.5	-1.3
COC(=O)c1ccccc1NC(=O)NC1CCN(Cc2ccccc2)CC1	-16.6	-18.7	63.9*	3.2	0.9
Cc1oc(-c2ccc(Cl)cc2)nc1CN1CCCC(C(=O)NCCc2ccc(Cl)cc2)C1 (stereo not given)	/	-9.8	/	/	0.6
O=C(CSc1nc2ccc(Cl)cc2[nH]1)NCCc1ccccc1	-13.3	7.2	39.4*	-1.2	-0.4
Cc1ccccc1-c1noc(-c2ccc(O)cc2)n1	12.5	-8.9	45.9*	2.8	-0.5
CCC(C)(C)NC(=O)CN(C(=O)CCC(=O)Nc1nccs1)c1ccc2c(c1)OCCO2	-5.9	30.8*	0.9	-2.3	-2.1
COc1ccc(-n2c(SCc3ccccc3F)nc3c([nH]c4ccccc43)c2=O)cc1OC	/	2.7	/	/	/
COC(=O)CS(=O)(=O)c1ccsc1C(=O)Nc1ccc(F)cc1	-8.1	7.2	38.3*	3.5	0.4
CCn1c(SCC(=O)c2[nH]c(C)c(C(C)=O)c2C)nnc1-c1cccs1	3.1	-7.7	98.8*	0.0	-0.2
Cc1[nH]c2c(C)cccc2c1CCNC(=O)c1ccc2c(c1[N+](=O)[O-])C(=O)c1ccccc1C2=O	93.0*	-7.3	-5.0	?	-0.3
CC(C)(C)OC(=O)N1CCNc2ccccc2C1	-36.3	-4.1	30.5*	-4.3	1.2
CCOC(=O)C1=C(c2ccccc2)NC(SCC(=O)Nc2ccc(C)cc2)=C(C#N)C1c1ccco1 (stereo not given)	-7.3	13.5	54.9*	0.4	0.8
Cc1ccc(C)n1CCN1CCN(C(=O)c2ccc(Cl)cc2)CC1	-33.8	-16.5	8.6	-0.4	-1.9
CCCOc1ccc(C2C(=O)N(C3CCC(C)CC3)CC(=O)N2CCc2ccccc2)cc1OC (stereo not given)	/	8.8	/	/	0.1
COc1ccccc1N1CCN(CCCCN2C(=O)C3CCCN3C2=O)CC1 (stereo not given)	-24.3	/	/	1.9	/
CCSC1=NSC2=NC(=O)/C(=C\c3coc4ccccc4c3=O)C(=N)N12	?	-7.2	11.6	-1.0	99.6*
O=c1[nH]c2ccccc2n1CCCN1CCN(C(c2ccccc2)c2ccccc2)CC1	/	-27.1	83.8*	/	-0.5
CC(C)CN1CCC(=O)N([C@H](CN=[N+]=[N-])Cc2ccccc2)CC1	-3.6	-4.2	-6.0	-2.2	0.4
CC(C)(C)OC(=O)NCCCCCNC(=O)c1[nH]cnc1C(=O)Nc1ccc(Cl)cc1	-1.9	-2.1	-4.7	-0.9	-1.3
Cc1ccc([C@H]2N[C@]3(CCCN(Cc4ccc(C(F)(F)F)cc4)C3=O)[C@H]3C(=O)N(C)C(=O)[C@@H]23)cc1	-7.8	/	/	-9.6	/
O=C(Cc1ccccc1)N[C@@H](Cc1ccc(O)cc1)C(=O)O	/	3.1	36.0*	/	-0.1
C#CCNC(=O)/C=C/c1ccc(C)cc1	-13.1	4.4	39.7*	-1.8	0.0
CCc1ccc2c(c1)-c1ccccc1S(=O)(=O)N2CC(=O)N1CCC(C)CC1	/	6.7	/	/	-1.6
COc1ccc(C2c3c(-c4ccccc4)n[nH]c3C(=O)N2c2ccc(C(=O)O)cc2)c(OC)c1 (stereo not given)	/	1.9	/	/	0.6
Cc1cccc(Cn2c(SCc3ccc(C(=O)N4CCCCCC4)cc3)nc3ccncc32)c1	/	20.3	/	/	-2.2
SMILES	D2 PAM-1	D2 PAM-2	D2 antag	D2 ag-1	D2 ag-2
CC(Cc1ccccc1)C(=O)NCc1ccncc1 (stereo not given)	-19.4	1.8	-24.8	-1.0	1.0
CCN(C(=O)c1c(-c2ccccc2Cl)noc1C)C1CCCCC1	-8.6	47.1*	-11.6	-2.3	-0.7
COc1ccc(CCNC(=O)c2ccc(Cn3c(=O)c4ccccc4n(Cc4cccc(Cl)c4)c3=O)cc2)cc1OC	/	12.7	/	/	1.4
COc1ccc(CNC(=O)C2CCCCN2S(=O)(=O)c2ccc(F)cc2)cc1 (stereo not given)	/	-0.6	/	/	0.3
Cc1ccc(NC(=O)c2cc(=O)n(Cc3ccccc3)c(=O)[nH]2)cc1C	-5.0	9.5	33.7*	2.9	/
O=c1oc(-c2ccco2)nc2ccccc12	3.2	6.3	36.3*	-1.8	1.0
Cc1ccc(NC(=O)c2cc(S(=O)(=O)N3CCc4ccccc43)ccc2F)cc1Cl	/	-6.9	/	/	0.1
COCCNCCCCOc1ccccc1-c1ccccc1	-35.7	-33.6	92.0*	-5.4	0.6
Cn1c(SCc2ccc(F)cc2)nc2ccc(C(=O)NCc3ccccc3)cc21	/	5.8	/	/	-0.6
CCCOC(=O)c1c(NC(=O)c2nc3ncccn3n2)sc(C(=O)OCC)c1C	/	5.2	/	/	0.1
COc1cc(-c2nc(CN3CCN(c4ncccn4)CC3)c(C)o2)ccc1F	-5.3	-6.0	1.3	?	30.6*
CCc1ccc(CN(C)CC(=O)Nc2sccc2C#N)cc1	-12.8	8.9	63.9*	-3.4	-0.4
O=C(NNC1=Nc2ccccc2SC1)c1cccc([N+](=O)[O-])c1	-13.5	-24.6	70.7*	-2.7	0.1
Cc1c(Br)c([N+](=O)[O-])nn1CC(=O)N1CCCc2ccccc21	-10.8	34.1*	11.0	-3.6	-0.3
Cc1cc(C)n(C(=O)CN2C(=O)c3ccccc3C2=O)n1	-5.9	-1.9	3.0	-1.2	-0.6
CN(CCOc1cccc(C(F)(F)F)c1)Cc1ccccc1	-19.8	/	/	-6.7	/
Cn1c(-c2ccccc2)cnc1SCC(=O)N1CCCc2ccccc21	-7.9	-9.2	-15.0	-1.7	-0.5
CCOC(=O)c1ccc(NC(=O)N2CCN(Cc3ccccc3)CC2)cc1	-8.3	-0.4	43.6*	7.6	-0.6
O=C(NCCc1ccc(Cl)cc1)c1ccc2c(c1)N(Cc1ccccc1)C(=O)CS2	/	16.6	/	/	0.5
Cc1ccc(/C=C/C(=O)OCC(=O)NCc2ccccc2)o1	6.5	-4.2	-5.5	-3.6	-0.5
CCS(=O)(=O)N1Cc2ccccc2CC1C(=O)Nc1ccc(OC)c(OC)c1 (stereo not given)	0.0	-2.2	4.0	-1.8	0.1
COC(=O)[C@@]1(Cc2ccc(F)cc2)[C@H]2c3cc(C(=O)N4CCCC4)n(CCc4ccc(O)c(O)c4)c3C[C@H]2CN1C(=O)c1ccccc1	/	-25.1	96.3*	/	87.5*
CC(=O)N1CCc2c(sc3c2c(=O)n(-c2ccccc2Cl)c(=O)n3Cc2cccc(C)c2)C1	/	-5.0	/	/	-0.4
COc1ccc(C(CNC(=O)c2cc3c(s2)CCC(C)C3)N2CCCC2)cc1 (stereo not given)	-8.0	-25.1	71.6*	-1.2	0.0
